Measured values: PubChem BioAssay (EPA / NIEHS)
Results filed as inconclusive are left out. Calls of active or inactive are those of the source. Rule for the calls: active = hit-call score of the fitted dose curve at least 0.9, where 1 is the maximum; inconclusive = response in the unintended direction; inactive = score below 0.9.

Target: Oxysterols receptor LXR-beta (Homo sapiens) (UniProt P55055)
Assay: ATG_LXRb_TRANS: Attagene TRANS-FACTORIAL HepG2 Assay for human Liver X Receptor beta (LXRb) (AID 2282981)
Settings: HepG2 Attagene TRANS GAL4-LXRb reporter, mRNA
Method in brief: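 Readout: fluorescent reporter mRNA fragments resolved by capillary electrophoresis after RT-PCR. System: transiently transfected human HepG2, exogenous LXRb-Gal4 chimera driving GAL4-UAS reporter, 24 h dosing. Activity fitted upward against DMSO baseline.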

Oxysterols receptor LXR-beta (Homo sapiens), sequence (P55055 whole entry, looked up): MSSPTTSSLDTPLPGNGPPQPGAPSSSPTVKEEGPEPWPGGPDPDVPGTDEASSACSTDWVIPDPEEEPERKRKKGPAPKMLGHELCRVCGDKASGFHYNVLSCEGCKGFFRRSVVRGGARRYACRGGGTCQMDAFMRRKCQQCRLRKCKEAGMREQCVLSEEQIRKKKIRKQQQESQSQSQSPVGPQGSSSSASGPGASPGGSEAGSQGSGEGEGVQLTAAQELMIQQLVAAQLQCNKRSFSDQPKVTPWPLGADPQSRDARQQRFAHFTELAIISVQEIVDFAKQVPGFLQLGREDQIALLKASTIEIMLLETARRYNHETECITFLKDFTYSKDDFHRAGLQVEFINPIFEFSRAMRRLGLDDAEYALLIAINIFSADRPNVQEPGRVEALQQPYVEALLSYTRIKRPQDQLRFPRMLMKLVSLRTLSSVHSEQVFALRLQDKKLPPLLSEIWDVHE

Compound | outcome
Oc1ccc2cc(SSc3ccc4cc(O)ccc4c3)ccc2c1 | inactive
CCOc1ccccc1O | inactive
CCOc1ccc(NC(=O)CC(C)=O)cc1 | inactive
COCCOC(=O)c1ccccc1C(=O)OCCOC | inactive
OCCOCCN1CCN(C2=Nc3ccccc3Sc3ccccc32)CC1 | inactive
CCCCCCCCCCCC(=O)OCC(O)CO (stereo not drawn) | inactive
C=C(C)C1CC=C(C)C(=O)C1 (stereo not drawn) | inactive
CCCCCCOCCOCCO | inactive
CCCCCCOC(=O)C(C)C | inactive
O=C1NC2NC(=O)NC2N1 (stereo not drawn) | inactive
C=CC(=O)OCCC#N | inactive
CC(=O)c1ccccn1 | inactive
CCCC(O)C(O)CO (stereo not drawn) | inactive
CC(C)CC(C)CC(O)CC(C)C (stereo not drawn) | inactive
COc1ccccc1[N+](=O)[O-] | inactive
CC(C)NCC(O)COc1ccc(CC(N)=O)cc1 (stereo not drawn) | inactive
CC(C)(CO)[C@@H](O)C(=O)NCCC(=O)O | inactive
COc1ccc(COC(C)=O)cc1 | inactive
O=C1OC(=O)c2c(Br)c(Br)c(Br)c(Br)c21 | inactive
C[C@@H]1CCN(C(=O)[C@H](CCCN=C(N)N)NS(=O)(=O)c2cccc3c2NC[C@H](C)C3)[C@@H](C(=O)O)C1 | inactive
COS(=O)(=O)O | inactive
CCCC(=O)C(CC)Sc1ccoc1C (stereo not drawn) | inactive
COC(=O)Nc1ccc(Cl)c(Cl)c1 | inactive

Target: Hepatocyte nuclear factor 4-alpha (Homo sapiens) (UniProt P41235)
Assay: ATG_HNF4a_TRANS: Attagene TRANS-FACTORIAL HepG2 Assay for human Hepatocyte Nuclear Factor 4 alpha (HNF4a) (AID 2282982)
Settings: HepG2 HNF4a transactivation reporter, mRNA readout
Method in brief: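 Transient MRTU transfection of HepG2, 24 h dosing. Readout: reporter mRNA via RT-PCR + capillary electrophoresis, fluorescence; activity fit upward relative to DMSO control.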

Hepatocyte nuclear factor 4-alpha (Homo sapiens), sequence (P41235 whole entry, looked up): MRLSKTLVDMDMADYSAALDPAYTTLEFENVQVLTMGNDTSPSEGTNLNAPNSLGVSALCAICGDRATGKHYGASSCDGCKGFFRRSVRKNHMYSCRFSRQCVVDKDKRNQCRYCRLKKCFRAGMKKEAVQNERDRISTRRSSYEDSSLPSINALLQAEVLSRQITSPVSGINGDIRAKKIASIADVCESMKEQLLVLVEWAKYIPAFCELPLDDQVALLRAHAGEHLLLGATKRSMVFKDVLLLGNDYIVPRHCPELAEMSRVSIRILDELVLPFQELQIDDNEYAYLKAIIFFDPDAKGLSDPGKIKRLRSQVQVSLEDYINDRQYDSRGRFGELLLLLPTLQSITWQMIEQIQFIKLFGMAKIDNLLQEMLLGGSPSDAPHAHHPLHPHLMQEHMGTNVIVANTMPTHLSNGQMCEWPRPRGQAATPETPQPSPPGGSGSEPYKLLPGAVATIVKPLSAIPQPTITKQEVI

Compound | outcome
CN(C)c1ccncc1 | inactive
OCc1ccc(Cl)cc1Cl | inactive
Cc1occc(=O)c1OC(=O)C(C)C | inactive
Oc1ccc2cc(SSc3ccc4cc(O)ccc4c3)ccc2c1 | inactive
CCOC(=O)COC(=O)c1cc(Oc2ccc(C(F)(F)F)cc2Cl)ccc1[N+](=O)[O-] | inactive
CCOc1ccccc1O | inactive
CCOc1ccc(NC(=O)CC(C)=O)cc1 | inactive
COCCOC(=O)c1ccccc1C(=O)OCCOC | inactive
C=C(C)C1CC=C(C)C(=O)C1 (stereo not drawn) | inactive
CCCCCCOCCOCCO | inactive
CCCCCCOC(=O)C(C)C | inactive
O=C1NC2NC(=O)NC2N1 (stereo not drawn) | inactive
C=CC(=O)OCCC#N | inactive
CCCC(O)C(O)CO (stereo not drawn) | inactive
CCOc1ccc(N=Nc2ccc(C=Cc3ccc(N=Nc4ccc(OCC)cc4)cc3S(=O)(=O)O)c(S(=O)(=O)O)c2)cc1 | inactive
COC(CC(C)CCCC(C)(C)O)OC (stereo not drawn) | inactive
CC(C)NCC(O)COc1ccc(CC(N)=O)cc1 (stereo not drawn) | inactive
COc1ccc(COC(C)=O)cc1 | inactive
COS(=O)(=O)O | inactive
COC(=O)Nc1ccc(Cl)c(Cl)c1 | inactive
Cc1ncc([N+](=O)[O-])n1CCO | inactive
O=CCc1ccccc1 | inactive

Test system: not listed separately
Assay: ATG_M_06_TRANS: Attagene TRANS-FACTORIAL HepG2 Assay for M06 Transcription Factor (Internal Marker) (AID 2282983);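 note: reporter transcript level by RT-PCR then capillary electrophoresis fluorescence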
Settings: HepG2 Attagene TRANS M06 internal marker reporter
Method in brief: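 Background-control reporter readout: after 24 h chemical exposure of transiently transfected HepG2 (GAL4-UAS reporter units), mRNA quantified by RT-PCR with fluorescent labeling and capillary electrophoresis. Gain-of-signal fitting against DMSO baseline.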

Compound | outcome
OCc1ccc(Cl)cc1Cl | inactive
Oc1ccc2cc(SSc3ccc4cc(O)ccc4c3)ccc2c1 | inactive
CCOc1ccccc1O | inactive
CCOc1ccc(NC(=O)CC(C)=O)cc1 | inactive
COCCOC(=O)c1ccccc1C(=O)OCCOC | inactive
OCCOCCN1CCN(C2=Nc3ccccc3Sc3ccccc32)CC1 | inactive
CC(C)c1ccccc1O | inactive
CCCCCCCCCCCC(=O)OCC(O)CO (stereo not drawn) | inactive
C=C(C)C1CC=C(C)C(=O)C1 (stereo not drawn) | inactive
CCCCCCOCCOCCO | inactive
CCCCCCOC(=O)C(C)C | inactive
C=CC(=O)OCCC#N | inactive
CC(=O)c1ccccn1 | inactive
COc1ccccc1[N+](=O)[O-] | inactive
CCOc1ccc(N=Nc2ccc(C=Cc3ccc(N=Nc4ccc(OCC)cc4)cc3S(=O)(=O)O)c(S(=O)(=O)O)c2)cc1 | inactive
CC(C)NCC(O)COc1ccc(CC(N)=O)cc1 (stereo not drawn) | inactive
CC(C)(CO)[C@@H](O)C(=O)NCCC(=O)O | inactive
COc1ccc(COC(C)=O)cc1 | inactive
CCc1ccc(O)c(OC)c1 | inactive
O=C1OC(=O)c2c(Br)c(Br)c(Br)c(Br)c21 | inactive
C[C@@H]1CCN(C(=O)[C@H](CCCN=C(N)N)NS(=O)(=O)c2cccc3c2NC[C@H](C)C3)[C@@H](C(=O)O)C1 | inactive
COS(=O)(=O)O | inactive
CCCC(=O)C(CC)Sc1ccoc1C (stereo not drawn) | inactive
Cc1ncc([N+](=O)[O-])n1CCO | inactive
CCCCSCCCC | inactive

Test system: not listed separately
Assay: ATG_M_32_TRANS: Attagene TRANS-FACTORIAL HepG2 Assay for M32 Transcription Factor (Internal Marker) (AID 2282984);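 note: transcript level of a background control reporter unit measured by RT-PCR and capillary electrophoresis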
Settings: HepG2 Attagene TRANS M32 internal marker reporter
Method in brief: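 Read-out: fluorescent reporter cDNA fragments resolved by capillary electrophoresis after RT-PCR of total RNA. Transfected HepG2 cells were exposed to chemical for 24 h. Activity scored in the positive direction relative to DMSO.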

Compound | outcome
Cc1occc(=O)c1OC(=O)C(C)C | inactive
Oc1ccc2cc(SSc3ccc4cc(O)ccc4c3)ccc2c1 | inactive
CCOC(=O)COC(=O)c1cc(Oc2ccc(C(F)(F)F)cc2Cl)ccc1[N+](=O)[O-] | inactive
CCOc1ccccc1O | inactive
CCOc1ccc(NC(=O)CC(C)=O)cc1 | inactive
OCCOCCN1CCN(C2=Nc3ccccc3Sc3ccccc32)CC1 | inactive
CCCCCCCCCCCC(=O)OCC(O)CO (stereo not drawn) | inactive
CCCCCCOCCOCCO | inactive
CC(C)NCC(O)COc1ccc(CC(N)=O)cc1 (stereo not drawn) | inactive
CC(C)(CO)[C@@H](O)C(=O)NCCC(=O)O | inactive
O=C1OC(=O)c2c(Br)c(Br)c(Br)c(Br)c21 | inactive
CCCC(=O)C(CC)Sc1ccoc1C (stereo not drawn) | inactive
O=CCc1ccccc1 | inactive
